Results taken from PubChem BioAssay AID1159580 (chemical genetic matrix, 2015).
In all, about 5,500 compounds went through this assay and about 2,000 (36%) were called active. Not shown: some 18% with an inconclusive outcome. No stated cut-off is given here; in the data, active means normalized growth mostly below about 0.91 (no sharp cut-off); inconclusive means no clear call, values can overlap the other calls; inactive means mostly above about 0.92. This is one part of the list.

Assay: chemical genetic growth profiling, strain panel (AID 1159580);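 further: tested at 20 µM; growth read once vehicle control cultures reached saturation at 30 °C; 1 = growth at the plate median or of vehicle wells; lower values mean less growth of the strain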
Conditions: growth OD

Measured: normalized growth

COc1cc(O)c(C(=O)/C=C/c2ccccc2)c(OC)c1
active: S. cerevisiae deletion strains, locus YAL013W, strain DEP1, hits give low values 0.897 | S. cerevisiae deletion strains, locus YBR009C, strain hhf1, hits give low values 0.846 | S. cerevisiae deletion strains, locus YBR023C, strain chs3, hits give low values 0.893 | S. cerevisiae deletion strains, locus YBR279W, strain paf1, hits give low values 0.894 | S. cerevisiae deletion strains, locus YCL011C, strain gbp2, hits give low values 0.867 | S. cerevisiae deletion strains, locus YCL016C, strain dcc1, hits give low values 0.861 | S. cerevisiae deletion strains, locus YDL074C, strain BRE1, hits give low values 0.682 | S. cerevisiae deletion strains, locus YDL134C, strain PPH21, hits give low values 0.807 | S. cerevisiae deletion strains, locus YDL192W, strain arf1, hits give low values 0.796 | S. cerevisiae deletion strains, locus YDR101C, strain arx1, hits give low values 0.857 | S. cerevisiae deletion strains, locus YDR137W, strain rgp1, hits give low values 0.717 | S. cerevisiae deletion strains, locus YDR195W, strain ref2 1.18 [resistant] | S. cerevisiae deletion strains, locus YDR318W, strain mcm21, hits give low values 0.816 | S. cerevisiae deletion strains, locus YDR392W, strain spt3, hits give low values 0.373 | S. cerevisiae deletion strains, locus YDR502C, strain sam2, hits give low values 0.819 | S. cerevisiae deletion strains, locus YER015W, strain faa2, hits give low values 0.89 | S. cerevisiae deletion strains, locus YER110C, hits give low values 0.863 | S. cerevisiae deletion strains, locus YER155C, strain BEM2 (second series), hits give low values 0.807 | S. cerevisiae deletion strains, locus YER155C, strain BEM2, hits give low values 0.625 | S. cerevisiae deletion strains, locus YGL086W, strain mad1, hits give low values 0.794 | S. cerevisiae deletion strains, locus YGL240W, strain doc1, hits give low values 0.819 | S. cerevisiae deletion strains, locus YGL248W, strain PDE1, hits give low values 0.8 | S. cerevisiae deletion strains, locus YGL253W, strain hxk2, hits give low values 0.85 | S. cerevisiae deletion strains, locus YGR135W, strain pre9, hits give low values 0.83 | S. cerevisiae deletion strains, locus YGR229C, strain SMI1, hits give low values 0.681 | S. cerevisiae deletion strains, locus YGR252W, strain gcn5, hits give low values 0.667 | S. cerevisiae deletion strains, locus YHR079C, strain IRE1 (second series), hits give low values 0.909 | S. cerevisiae deletion strains, locus YHR094C, strain hxt1, hits give low values 0.917 | S. cerevisiae deletion strains, locus YHR129C, strain ARP1, hits give low values 0.857 | S. cerevisiae deletion strains, locus YHR142W, strain chs7, hits give low values 0.791 | S. cerevisiae deletion strains, locus YHR200W, strain rpn10, hits give low values 0.891 | S. cerevisiae deletion strains, locus YIR030C, strain dcg1, hits give low values 0.898 | S. cerevisiae deletion strains, locus YJL095W, strain BCK1, hits give low values 0.574 | S. cerevisiae deletion strains, locus YJL129C, strain trk1, hits give low values 0.779 | S. cerevisiae deletion strains, locus YJL164C, strain tpk1, hits give low values 0.858 | S. cerevisiae deletion strains, locus YJL166W, strain qcr8, hits give low values 0.792 | S. cerevisiae deletion strains, locus YJL187C, strain SWE1 (second series), hits give low values 0.866 | S. cerevisiae deletion strains, locus YKL068W, hits give low values 0.934 | S. cerevisiae deletion strains, locus YKL160W, strain elf1, hits give low values 0.852 | S. cerevisiae deletion strains, locus YKR001C, strain vps1, hits give low values 0.642 | S. cerevisiae deletion strains, locus YLL001W, strain dnm1, hits give low values 0.899 | S. cerevisiae deletion strains, locus YLR027C, strain aat2, hits give low values 0.859 | S. cerevisiae deletion strains, locus YLR039C, strain RIC1, hits give low values 0.674 | S. cerevisiae deletion strains, locus YLR058C, strain SHM2, hits give low values 0.848 | S. cerevisiae deletion strains, locus YLR102C, strain apc9, hits give low values 0.922 | S. cerevisiae deletion strains, locus YLR221C, strain rsa3, hits give low values 0.844 | S. cerevisiae deletion strains, locus YLR258W, strain gsy2, hits give low values 0.907 | S. cerevisiae deletion strains, locus YLR262C, strain YPT6 (second series), hits give low values 0.774 | S. cerevisiae deletion strains, locus YLR268W, strain sec22, hits give low values 0.804 | S. cerevisiae deletion strains, locus YLR320W, strain mms22, hits give low values 0.748 | S. cerevisiae deletion strains, locus YLR371W, strain rom2, hits give low values 0.8 | S. cerevisiae deletion strains, locus YLR418C, strain cdc73, hits give low values 0.41 | S. cerevisiae deletion strains, locus YML032C, strain rad52, hits give low values 0.826 | S. cerevisiae deletion strains, locus YML120C, strain ndi1, hits give low values 0.866 | S. cerevisiae deletion strains, locus YML124C, strain tub3, hits give low values 0.923 | S. cerevisiae deletion strains, locus YMR078C, strain ctf18, hits give low values 0.898 | S. cerevisiae deletion strains, locus YMR205C, strain PFK2, hits give low values 0.805 | S. cerevisiae deletion strains, locus YMR223W, strain ubp8, hits give low values 0.87 | S. cerevisiae deletion strains, locus YMR307W, strain GAS1, hits give low values 0.502 | S. cerevisiae deletion strains, locus YNL071W, strain lat1, hits give low values 0.503 | S. cerevisiae deletion strains, locus YNL233W, strain BNI4, hits give low values 0.766 | S. cerevisiae deletion strains, locus YNL298W, strain CLA4, hits give low values 0.879 | S. cerevisiae deletion strains, locus YNL307C, strain MCK1, hits give low values 0.301 | S. cerevisiae deletion strains, locus YOL147C, strain pex11, hits give low values 0.739 | S. cerevisiae deletion strains, locus YOR070C, strain gyp1, hits give low values 0.897 | S. cerevisiae deletion strains, locus YOR083W, strain WHI5, hits give low values 0.852 | S. cerevisiae deletion strains, locus YOR106W, strain vam3, hits give low values 0.802 | S. cerevisiae deletion strains, locus YOR136W, strain idh2, hits give low values 0.907 | S. cerevisiae deletion strains, locus YOR144C, strain elg1, hits give low values 0.878 | S. cerevisiae deletion strains, locus YOR184W, strain ser1, hits give low values 0.602 | S. cerevisiae deletion strains, locus YOR265W, strain rbl2, hits give low values 0.903 | S. cerevisiae deletion strains, locus YOR290C, strain snf2, hits give low values 0.853 | S. cerevisiae deletion strains, locus YPL051W, strain arl3, hits give low values 0.82 | S. cerevisiae deletion strains, locus YPL078C, strain atp4, hits give low values 0.864 | S. cerevisiae deletion strains, locus YPL106C, strain sse1, hits give low values 0.772 | S. cerevisiae deletion strains, locus YPL240C, strain hsp82, hits give low values 0.919 | S. cerevisiae deletion strains, locus YPR119W, strain clb2, hits give low values 0.921 | S. cerevisiae deletion strains, locus YPR163C, strain tif3, hits give low values 0.605 | S. cerevisiae deletion strains, locus YPR167C, strain met16, hits give low values 0.869 | S. cerevisiae deletion strains, strain wtn01, hits give low values 0.816
inactive: S. cerevisiae deletion strains, locus YAL021C, strain ccr4, hits give low values 0.998 | S. cerevisiae deletion strains, locus YAL026C, strain drs2, hits give low values 0.945 | S. cerevisiae deletion strains, locus YAL030W, strain snc1, hits give low values 0.941 | S. cerevisiae deletion strains, locus YBL061C, strain skt5, hits give low values 0.928 | S. cerevisiae deletion strains, locus YBR021W, strain FUR4, hits give low values 0.895 | S. cerevisiae deletion strains, locus YBR171W, strain sec66, hits give low values 0.957 | S. cerevisiae deletion strains, locus YBR229C, strain ROT2, hits give low values 0.942 | S. cerevisiae deletion strains, locus YBR231C, strain swc5, hits give low values 0.917 | S. cerevisiae deletion strains, locus YCL029C, strain bik1, hits give low values 0.923 | S. cerevisiae deletion strains, locus YCL061C, strain MRC1, hits give low values 0.922 | S. cerevisiae deletion strains, locus YCL069W, strain vba3, hits give low values 0.946 | S. cerevisiae deletion strains, locus YCR088W, strain abp1, hits give low values 0.96 | S. cerevisiae deletion strains, locus YDL005C, strain med2, hits give low values 0.98 | S. cerevisiae deletion strains, locus YDL035C, strain GPR1, hits give low values 0.907 | S. cerevisiae deletion strains, locus YDL040C, strain nat1, hits give low values 0.937 | S. cerevisiae deletion strains, locus YDL101C, strain DUN1, hits give low values 0.916 | S. cerevisiae deletion strains, locus YDL185W, strain tfp1, hits give low values 0.945 | S. cerevisiae deletion strains, locus YDR001C, strain nth1, hits give low values 0.947 | S. cerevisiae deletion strains, locus YDR069C, strain doa4, hits give low values 0.963 | S. cerevisiae deletion strains, locus YDR159W, strain sac3, hits give low values 0.975 | S. cerevisiae deletion strains, locus YDR162C, strain NBP2, hits give low values 0.947 | S. cerevisiae deletion strains, locus YDR297W, strain sur2, hits give low values 0.947 | S. cerevisiae deletion strains, locus YDR334W, strain swr1, hits give low values 0.972 | S. cerevisiae deletion strains, locus YDR335W, strain msn5, hits give low values 0.949 | S. cerevisiae deletion strains, locus YDR388W, hits give low values 0.932 | S. cerevisiae deletion strains, locus YEL003W, strain gim4, hits give low values 0.914 | S. cerevisiae deletion strains, locus YEL037C, strain rad23, hits give low values 0.948 | S. cerevisiae deletion strains, locus YEL061C, strain CIN8 (second series), hits give low values 0.966 | S. cerevisiae deletion strains, locus YER016W, strain bim1, hits give low values 0.945 | S. cerevisiae deletion strains, locus YER111C, strain swi4, hits give low values 0.987 | S. cerevisiae deletion strains, locus YER167W, strain BCK2, hits give low values 0.95 | S. cerevisiae deletion strains, locus YFR010W, strain ubp6, hits give low values 0.944 | S. cerevisiae deletion strains, locus YGL078C, strain dbp3, hits give low values 0.943 | S. cerevisiae deletion strains, locus YGL167C, strain pmr1, hits give low values 0.921 | S. cerevisiae deletion strains, locus YGL173C, strain kem1, hits give low values 0.921 | S. cerevisiae deletion strains, locus YGL227W, strain vid30, hits give low values 0.968 | S. cerevisiae deletion strains, locus YHR013C, strain ard1, hits give low values 1.01 | S. cerevisiae deletion strains, locus YHR027C, strain rpn1, hits give low values 0.942 | S. cerevisiae deletion strains, locus YHR030C, strain SLT2, hits give low values 0.924 | S. cerevisiae deletion strains, locus YIL066C, strain RNR3, hits give low values 0.867 | S. cerevisiae deletion strains, locus YIL073C, strain SPO22, hits give low values 0.733 | S. cerevisiae deletion strains, locus YIL125W, strain kgd1, hits give low values 0.944 | S. cerevisiae deletion strains, locus YJL092W, strain hpr5, hits give low values 0.945 | S. cerevisiae deletion strains, locus YJL095W, strain BCK1 (second series), hits give low values 0.945 | S. cerevisiae deletion strains, locus YJL115W, strain asf1, hits give low values 0.979 | S. cerevisiae deletion strains, locus YJL134W, strain LCB3, hits give low values 0.953 | S. cerevisiae deletion strains, locus YJL154C, strain vps35, hits give low values 0.975 | S. cerevisiae deletion strains, locus YJL168C, strain set2, hits give low values 0.943 | S. cerevisiae deletion strains, locus YKL009W, strain mrt4, hits give low values 0.89 | S. cerevisiae deletion strains, locus YKL085W, strain MDH1 (second series), hits give low values 0.952 | S. cerevisiae deletion strains, locus YKL085W, strain MDH1, hits give low values 0.952 | S. cerevisiae deletion strains, locus YKL190W, strain CNB1, hits give low values 0.953 | S. cerevisiae deletion strains, locus YKR026C, strain gcn3, hits give low values 0.95 | S. cerevisiae deletion strains, locus YKR091W, strain srl3, hits give low values 0.942 | S. cerevisiae deletion strains, locus YLL026W, hits give low values 0.937 | S. cerevisiae deletion strains, locus YLL041C, strain sdh2, hits give low values 0.943 | S. cerevisiae deletion strains, locus YLR262C, strain YPT6, hits give low values 0.708 | S. cerevisiae deletion strains, locus YLR342W, strain FKS1 (second series), hits give low values 0.876 | S. cerevisiae deletion strains, locus YLR342W, strain FKS1, hits give low values 0.93 | S. cerevisiae deletion strains, locus YLR357W, strain rsc2, hits give low values 1.01 | S. cerevisiae deletion strains, locus YLR370C, strain arc18, hits give low values 0.943 | S. cerevisiae deletion strains, locus YLR384C, strain iki3, hits give low values 0.947 | S. cerevisiae deletion strains, locus YML016C, strain PPZ1, hits give low values 0.931 | S. cerevisiae deletion strains, locus YMR058W, strain fet3, hits give low values 0.918 | S. cerevisiae deletion strains, locus YMR125W, strain sto1, hits give low values 0.893 | S. cerevisiae deletion strains, locus YMR129W, hits give low values 0.937 | S. cerevisiae deletion strains, locus YMR231W, strain pep5, hits give low values 0.967 | S. cerevisiae deletion strains, locus YNL067W, strain RPL9B, hits give low values 0.925 | S. cerevisiae deletion strains, locus YNL128W, strain TEP1, hits give low values 0.95 | S. cerevisiae deletion strains, locus YNL209W, strain ssb2, hits give low values 0.95 | S. cerevisiae deletion strains, locus YNL248C, strain rpa49, hits give low values 0.951 | S. cerevisiae deletion strains, locus YNL250W, strain rad50, hits give low values 0.979 | S. cerevisiae deletion strains, locus YNL271C, strain bni1, hits give low values 0.953 | S. cerevisiae deletion strains, locus YNL322C, strain KRE1 (second series), hits give low values 0.947 | S. cerevisiae deletion strains, locus YNL322C, strain KRE1, hits give low values 0.948 | S. cerevisiae deletion strains, locus YNR049C, strain mso1, hits give low values 0.964 | S. cerevisiae deletion strains, locus YNR052C, strain pop2, hits give low values 0.946 | S. cerevisiae deletion strains, locus YOL006C, strain TOP1, hits give low values 0.733 | S. cerevisiae deletion strains, locus YOL012C, strain htz1 1.12 | S. cerevisiae deletion strains, locus YOR001W, strain rrp6, hits give low values 0.894 | S. cerevisiae deletion strains, locus YOR061W, strain CKA2, hits give low values 0.957 | S. cerevisiae deletion strains, locus YOR069W, strain VPS5, hits give low values 0.94 | S. cerevisiae deletion strains, locus YOR080W, strain dia2, hits give low values 0.966 | S. cerevisiae deletion strains, locus YOR270C, strain vph1, hits give low values 0.811 | S. cerevisiae deletion strains, locus YOR316C, strain cot1, hits give low values 0.931 | S. cerevisiae deletion strains, locus YPR141C, strain kar3, hits give low values 0.96 | S. cerevisiae strains, strain wild type, hits give low values 0.905
